Laboratory results: the supplement of paper PMC10849652
The full data set covers some 7,900 targets. This sample favours those with a hit. About 0.6% of all pairs of compound and target were hits.

Columns and labels:
Assay in all cases: log2 fold change, soluble protein after heating vs DMSO (PISA); higher = thermal stabilisation; K562 cells, 10 uM, 30 min; active = over 0.2 and 3.5 SD of the protein, either way, in both replicates (recomputed)
[1] = compound: Cc1cccc(CC(=O)N2CCc3c2ccc(-c2cn(C)c4ncnc(N)c24)c3F)n1
Procedure, shortened: (§1)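 Values are thermal stability changes relative to control samples and are taken from duplicates. They are stated as log2 fold changes. Before quantification by TMTpro 16plex LC-MS/MS with equalised channel sums, K562 cells at 2×10^6 cells/mL were treated with 10 μM compound for 30 min, heated in aliquots for 3 min across 48°C-58°C, pooled, extracted in PBS with 0.5% NP-40 at 4°C, and centrifuged at 21,000xg for 90 min to give the soluble supernatant.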

mubritinib = compound: FC(F)(F)c1ccc(/C=C/c2nc(COc3ccc(CCCCn4ccnn4)cc3)co2)cc1 [mubritinib]
Procedure, shortened: as §1

[2] = compound: NC(=O)c1cnc(N[C@@H]2CCCC[C@@H]2N)nc1Nc1cccc(-n2nccn2)c1
Procedure, shortened: as §1

[3] = compound: NC1(c2ccc(-c3nc4ccn5c(=O)[nH]nc5c4cc3-c3ccccc3)cc2)CCC1
Procedure, shortened: as §1

vorinostat = compound: O=C(CCCCCCC(=O)Nc1ccccc1)NO [vorinostat]
Procedure, shortened: as §1

citarinostat = compound: O=C(CCCCCCNC(=O)c1cnc(N(c2ccccc2)c2ccccc2Cl)nc1)NO [citarinostat]
Procedure, shortened: as §1

silmitasertib = compound: O=C(O)c1ccc2c(c1)nc(Nc1cccc(Cl)c1)c1ccncc12 [silmitasertib]
Procedure, shortened: as §1

[4] = compound: O=C1NC(=O)C(c2cnc3ccccn23)=C1c1cn2c3c(cc(F)cc13)CN(C(=O)N1CCCCC1)CC2
Procedure, shortened: as §1

[5] = compound: c1cc(OCCN2CCCCC2)cc(-c2n[nH]c3ccc(-c4nnc[nH]4)cc23)c1
Procedure, shortened: as §1

[6] = compound: Cn1cc(-c2ccc3c(c2)CCN3C(=O)Cc2cccc(C(F)(F)F)c2)c2c(N)ncnc21
Procedure, shortened: as §1

[7] = compound: NCC(=O)Nc1ccc(-n2nc(C(F)(F)F)cc2-c2ccc3c(ccc4ccccc43)c2)cc1
Procedure, shortened: as §1

dasatinib = compound: Cc1nc(Nc2ncc(C(=O)Nc3c(C)cccc3Cl)s2)cc(N2CCN(CCO)CC2)n1 [dasatinib]
Procedure, shortened: as §1

nilotinib = compound: Cc1cn(-c2cc(NC(=O)c3ccc(C)c(Nc4nccc(-c5cccnc5)n4)c3)cc(C(F)(F)F)c2)cn1 [nilotinib]
Procedure, shortened: as §1

[8] = compound: Cc1nc(Nc2n[nH]c3c2CN(C(=O)N[C@H](CN(C)C)c2ccccc2)C3(C)C)c2sccc2n1
Procedure, shortened: as §1

[9] = compound: Cc1ncc(-c2ccnc(Nc3ccc(S(C)(=O)=O)cc3)n2)n1C(C)C
Procedure, shortened: as §1

[10] = compound: Cn1cc(-c2ccc3nnc(C(F)(F)c4ccc5ncccc5c4)n3n2)cn1
Procedure, shortened: as §1

bafetinib = compound: Cc1ccc(NC(=O)c2ccc(CN3CC[C@H](N(C)C)C3)c(C(F)(F)F)c2)cc1Nc1nccc(-c2cncnc2)n1 [bafetinib]
Procedure, shortened: as §1

[11] = compound: NC(=O)Nc1cc(-c2cccc(F)c2)sc1C(=O)N[C@H]1CCCNC1
Procedure, shortened: as §1

entinostat = compound: Nc1ccccc1NC(=O)c1ccc(CNC(=O)OCc2cccnc2)cc1 [entinostat]
Procedure, shortened: as §1

tipifarnib = compound: Cn1cncc1[C@@](N)(c1ccc(Cl)cc1)c1ccc2c(c1)c(-c1cccc(Cl)c1)cc(=O)n2C [tipifarnib]
Procedure, shortened: as §1

Measured: log2 fold change

TBC1D2 (UniProt Q9BYX2)
UniProt Q9BYX2, sequence (Q9BYX2 whole entry, looked up): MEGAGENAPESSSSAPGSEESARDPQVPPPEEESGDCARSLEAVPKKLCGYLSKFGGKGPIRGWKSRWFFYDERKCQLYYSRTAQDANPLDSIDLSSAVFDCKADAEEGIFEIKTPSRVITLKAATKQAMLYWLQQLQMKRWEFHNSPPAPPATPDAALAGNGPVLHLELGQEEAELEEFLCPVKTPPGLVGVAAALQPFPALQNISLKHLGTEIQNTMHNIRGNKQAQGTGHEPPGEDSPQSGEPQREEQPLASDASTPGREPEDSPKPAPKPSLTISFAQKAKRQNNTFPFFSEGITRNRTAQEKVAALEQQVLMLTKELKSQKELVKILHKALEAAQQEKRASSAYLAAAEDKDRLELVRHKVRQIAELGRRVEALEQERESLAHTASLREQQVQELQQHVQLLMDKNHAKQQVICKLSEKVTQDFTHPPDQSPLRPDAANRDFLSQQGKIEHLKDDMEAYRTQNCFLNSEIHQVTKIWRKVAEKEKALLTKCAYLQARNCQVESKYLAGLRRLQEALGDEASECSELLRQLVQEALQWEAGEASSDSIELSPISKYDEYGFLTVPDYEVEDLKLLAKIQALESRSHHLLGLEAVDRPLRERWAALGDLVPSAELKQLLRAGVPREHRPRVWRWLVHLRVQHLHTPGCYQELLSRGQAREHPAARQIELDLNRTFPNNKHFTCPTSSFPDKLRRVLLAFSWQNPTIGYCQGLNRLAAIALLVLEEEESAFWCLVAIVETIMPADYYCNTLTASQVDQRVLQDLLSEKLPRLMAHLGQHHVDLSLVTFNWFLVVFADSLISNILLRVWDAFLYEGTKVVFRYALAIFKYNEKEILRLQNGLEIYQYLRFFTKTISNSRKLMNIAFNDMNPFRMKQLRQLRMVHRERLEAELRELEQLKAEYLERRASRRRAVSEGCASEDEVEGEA
inactive: [1] 0.213 | mubritinib -0.085 | [2] -0.078 | [3] -0.181 | vorinostat -0.022 | citarinostat -0.026 | silmitasertib 0.26 | [4] 0.058 | [5] -0.202

SLC46A1 (UniProt Q96NT5)
inactive: [1] -0.016 | [6] -0.119 | [2] -0.143 | [7] 0.137 | vorinostat -0.005 | citarinostat -0.061 | [5] 0.01

SSB (UniProt E7ERC4)
inactive: [1] -0.025 | dasatinib -0.528 | mubritinib -0.063 | [3] -0.168 | [7] -0.065 | vorinostat -0.176 | silmitasertib 0.022

TC2N (UniProt Q8N9U0)
UniProt Q8N9U0, sequence (Q8N9U0 whole entry, looked up): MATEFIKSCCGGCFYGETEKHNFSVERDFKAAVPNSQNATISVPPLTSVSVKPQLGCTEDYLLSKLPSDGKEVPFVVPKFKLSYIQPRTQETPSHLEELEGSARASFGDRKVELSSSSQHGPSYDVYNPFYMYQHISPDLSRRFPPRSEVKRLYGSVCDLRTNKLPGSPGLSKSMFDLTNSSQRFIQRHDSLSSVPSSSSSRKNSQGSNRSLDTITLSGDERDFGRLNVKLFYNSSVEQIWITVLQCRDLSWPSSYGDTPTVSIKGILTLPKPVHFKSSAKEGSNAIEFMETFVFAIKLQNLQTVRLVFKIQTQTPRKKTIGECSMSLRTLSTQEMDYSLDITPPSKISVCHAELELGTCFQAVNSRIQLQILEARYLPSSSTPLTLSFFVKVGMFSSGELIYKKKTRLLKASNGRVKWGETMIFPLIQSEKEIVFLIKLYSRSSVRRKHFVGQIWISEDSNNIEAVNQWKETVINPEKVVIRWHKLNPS
active: [8] -0.71
inactive: nilotinib 0.052 | dasatinib 0.068 | [9] -0.024 | [10] -0.153 | mubritinib 0.176 | [2] 0.015 | [3] -0.067 | [7] -0.13 | silmitasertib -0.186

SLC35B4 (UniProt Q969S0)
UniProt Q969S0, sequence (Q969S0 whole entry, looked up): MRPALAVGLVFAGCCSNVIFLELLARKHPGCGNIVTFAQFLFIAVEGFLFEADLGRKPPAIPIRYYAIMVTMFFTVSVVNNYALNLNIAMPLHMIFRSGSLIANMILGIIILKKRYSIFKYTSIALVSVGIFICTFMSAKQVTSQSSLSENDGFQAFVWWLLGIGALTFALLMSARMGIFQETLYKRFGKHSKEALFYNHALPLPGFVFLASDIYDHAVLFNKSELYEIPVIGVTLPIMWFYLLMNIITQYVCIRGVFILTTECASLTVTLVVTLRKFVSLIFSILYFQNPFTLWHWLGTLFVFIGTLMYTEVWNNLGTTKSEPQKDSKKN
inactive: bafetinib -0.12 | nilotinib 0.027 | [8] 0.016 | [9] 0.1 | mubritinib 0.032 | [11] -0.006 | [2] -0.052 | [3] -0.094 | [7] -0.072 | entinostat -0.002 | citarinostat -0.009 | silmitasertib -0.034 | [4] -0.069 | [5] -0.06

SP2 (UniProt Q02086)
UniProt Q02086, sequence (Q02086 whole entry, looked up): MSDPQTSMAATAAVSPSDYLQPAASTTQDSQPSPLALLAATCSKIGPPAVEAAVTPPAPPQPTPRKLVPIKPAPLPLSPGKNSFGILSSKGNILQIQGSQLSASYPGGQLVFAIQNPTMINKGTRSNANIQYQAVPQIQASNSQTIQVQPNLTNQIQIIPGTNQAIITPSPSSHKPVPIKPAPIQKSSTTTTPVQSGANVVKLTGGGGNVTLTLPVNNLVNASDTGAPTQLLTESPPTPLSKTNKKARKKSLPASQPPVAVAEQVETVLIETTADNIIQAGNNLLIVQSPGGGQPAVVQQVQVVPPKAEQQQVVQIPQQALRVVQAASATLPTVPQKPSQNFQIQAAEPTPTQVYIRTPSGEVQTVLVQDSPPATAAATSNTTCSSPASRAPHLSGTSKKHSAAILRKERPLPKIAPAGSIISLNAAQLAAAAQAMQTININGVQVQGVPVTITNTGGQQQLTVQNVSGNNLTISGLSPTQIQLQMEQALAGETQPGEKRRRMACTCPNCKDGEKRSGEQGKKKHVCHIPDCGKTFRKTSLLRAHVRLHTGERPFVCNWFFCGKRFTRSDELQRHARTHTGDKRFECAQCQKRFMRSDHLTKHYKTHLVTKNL
inactive: dasatinib 0.001 | [11] 0.164 | [2] -0.144 | entinostat -0.018 | citarinostat -0.063 | [5] -0.293

TAOK2 (UniProt Q9UL54)
inactive: [1] 0.092 | nilotinib -0.032 | [8] 0.048 | [9] -0.028 | [10] -0.093 | tipifarnib 0.014 | mubritinib 0.01 | [3] -0.01 | vorinostat 0.081 | citarinostat 0.056 | silmitasertib -0.009 | [4] 0.184 | [5] 0.12

SSBP4 (UniProt U3KPY3)
inactive: mubritinib 0.046 | [3] -0.014 | [7] 0.016 | silmitasertib 0.133

SUPT5H isoform 2 (UniProt O00267)
inactive: [7] -0.046

SLC27A1 (UniProt Q6PCB7)
UniProt Q6PCB7, sequence (Q6PCB7 whole entry, looked up): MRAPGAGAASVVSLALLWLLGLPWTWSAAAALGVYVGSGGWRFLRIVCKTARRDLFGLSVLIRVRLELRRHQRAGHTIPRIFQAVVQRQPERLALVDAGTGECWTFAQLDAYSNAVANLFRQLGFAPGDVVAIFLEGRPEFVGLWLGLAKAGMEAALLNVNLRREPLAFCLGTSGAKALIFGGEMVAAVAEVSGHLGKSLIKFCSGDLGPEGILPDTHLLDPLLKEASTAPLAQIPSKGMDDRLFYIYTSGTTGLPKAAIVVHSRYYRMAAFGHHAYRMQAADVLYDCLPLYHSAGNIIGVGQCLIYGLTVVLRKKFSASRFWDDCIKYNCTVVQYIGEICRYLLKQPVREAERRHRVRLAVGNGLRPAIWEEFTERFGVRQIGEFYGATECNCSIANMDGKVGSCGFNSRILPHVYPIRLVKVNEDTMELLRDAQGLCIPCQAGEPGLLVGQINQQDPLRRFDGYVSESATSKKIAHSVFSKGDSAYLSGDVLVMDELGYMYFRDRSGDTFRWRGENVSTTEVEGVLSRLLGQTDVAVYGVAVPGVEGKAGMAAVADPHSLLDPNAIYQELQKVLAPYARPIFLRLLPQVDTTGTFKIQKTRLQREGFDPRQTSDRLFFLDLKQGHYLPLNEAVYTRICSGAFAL
active: mubritinib 0.431
inactive: bafetinib 0.047 | nilotinib -0.087 | [8] -0.009 | dasatinib -0.152 | [9] 0.079 | [6] -0.053 | [10] 0.046 | tipifarnib 0.094 | [11] 0.026 | [2] -0.012 | [3] -0.016 | [7] 0.038 | entinostat -0.013 | silmitasertib -0.039 | [4] 0.014

TANGO6 (UniProt Q9C0B7)
inactive: bafetinib 0.033 | nilotinib -0.018 | [8] -0.066 | dasatinib -0.216 | [9] -0.006 | [6] 0.083 | [10] -0.048 | tipifarnib -0.067 | mubritinib 0.042 | [11] -0.007 | [2] -0.002 | [3] -0.167 | entinostat 0.035 | citarinostat -0.071 | silmitasertib 0.084 | [4] 0.017 | [5] -0.089

TM7SF3 (UniProt Q9NS93)
active: [3] -0.359
inactive: bafetinib -0.147 | nilotinib -0.004 | [8] 0.005 | dasatinib 0.005 | [9] -0.029 | [6] -0.034 | [10] 0.034 | tipifarnib 0.019 | mubritinib 0.147 | [11] 0.091 | [2] 0.048 | entinostat 0.076 | citarinostat 0.179 | silmitasertib 0.066 | [5] 0.084

SYK (UniProt P43405)
inactive: bafetinib 0.276 | dasatinib -0.356 | [6] 0.141 | [10] -0.041 | tipifarnib 0.075 | [7] -0.029 | citarinostat -0.029 | [4] 0.075 | [5] -0.123

SLC35A1 (UniProt P78382)
UniProt P78382, sequence (P78382 whole entry, looked up): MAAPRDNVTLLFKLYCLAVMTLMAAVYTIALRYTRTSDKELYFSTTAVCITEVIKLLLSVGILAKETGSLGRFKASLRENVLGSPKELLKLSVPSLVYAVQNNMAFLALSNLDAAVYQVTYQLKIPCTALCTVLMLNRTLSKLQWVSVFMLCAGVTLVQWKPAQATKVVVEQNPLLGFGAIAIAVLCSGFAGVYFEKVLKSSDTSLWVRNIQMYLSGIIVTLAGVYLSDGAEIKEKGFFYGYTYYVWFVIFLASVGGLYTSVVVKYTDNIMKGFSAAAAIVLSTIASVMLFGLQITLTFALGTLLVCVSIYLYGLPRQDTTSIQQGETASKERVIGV
inactive: bafetinib 0.005 | nilotinib -0.009 | [8] -0.055 | dasatinib 0.036 | [9] -0.02 | [6] 0.03 | [10] 0.067 | tipifarnib -0.022 | mubritinib 0.049 | [11] -0.05 | [2] -0.015 | [3] -0.069 | [7] 0.1 | entinostat -0.065 | citarinostat 0.047 | silmitasertib 0.021 | [4] 0.028 | [5] -0.106

SLC35B1 isoform 2 (UniProt P78383)
UniProt P78383, sequence (P78383 whole entry, looked up): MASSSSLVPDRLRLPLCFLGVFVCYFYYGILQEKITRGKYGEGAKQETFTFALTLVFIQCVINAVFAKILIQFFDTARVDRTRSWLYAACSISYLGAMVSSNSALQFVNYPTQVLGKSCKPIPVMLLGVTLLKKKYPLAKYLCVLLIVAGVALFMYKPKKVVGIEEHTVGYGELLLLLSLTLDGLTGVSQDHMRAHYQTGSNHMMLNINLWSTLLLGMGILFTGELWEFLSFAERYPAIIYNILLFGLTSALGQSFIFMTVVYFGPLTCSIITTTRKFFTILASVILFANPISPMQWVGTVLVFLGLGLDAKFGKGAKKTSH
inactive: bafetinib -0.018 | nilotinib -0.065 | [8] 0.052 | dasatinib 0.142 | [9] -0.097 | [6] -0.13 | [10] -0.172 | mubritinib 0.016 | [11] -0.054 | [3] -0.029 | [7] -0.057 | entinostat 0.041 | citarinostat -0.052 | silmitasertib 0.261 | [4] 0.138 | [5] -0.327

SLC9A6 isoform 3 (UniProt Q92581)
UniProt Q92581, sequence (Q92581 whole entry, looked up): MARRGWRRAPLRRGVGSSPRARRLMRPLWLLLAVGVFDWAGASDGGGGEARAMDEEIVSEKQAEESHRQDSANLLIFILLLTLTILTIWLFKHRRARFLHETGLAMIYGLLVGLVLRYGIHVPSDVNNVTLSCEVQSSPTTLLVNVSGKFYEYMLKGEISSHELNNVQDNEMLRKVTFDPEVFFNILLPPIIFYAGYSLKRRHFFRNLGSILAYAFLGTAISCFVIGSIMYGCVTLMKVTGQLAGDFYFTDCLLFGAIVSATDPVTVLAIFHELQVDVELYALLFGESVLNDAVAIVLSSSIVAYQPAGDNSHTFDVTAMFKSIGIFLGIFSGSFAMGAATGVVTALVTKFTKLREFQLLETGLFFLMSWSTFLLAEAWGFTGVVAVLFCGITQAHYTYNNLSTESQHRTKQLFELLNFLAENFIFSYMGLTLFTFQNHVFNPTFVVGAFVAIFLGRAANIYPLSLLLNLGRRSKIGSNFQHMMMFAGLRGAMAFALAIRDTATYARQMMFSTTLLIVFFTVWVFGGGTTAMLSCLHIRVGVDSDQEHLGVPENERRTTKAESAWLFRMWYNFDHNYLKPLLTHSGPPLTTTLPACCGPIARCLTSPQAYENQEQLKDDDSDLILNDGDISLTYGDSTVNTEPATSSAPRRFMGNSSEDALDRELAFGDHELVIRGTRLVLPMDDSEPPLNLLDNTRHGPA
inactive: bafetinib -0.096 | dasatinib 0.065 | [6] 0.048 | tipifarnib 0.028 | [2] 0.009 | citarinostat -0.066 | [5] 0.172

SMARCB1 (UniProt Q12824)
UniProt Q12824, sequence (Q12824 whole entry, looked up): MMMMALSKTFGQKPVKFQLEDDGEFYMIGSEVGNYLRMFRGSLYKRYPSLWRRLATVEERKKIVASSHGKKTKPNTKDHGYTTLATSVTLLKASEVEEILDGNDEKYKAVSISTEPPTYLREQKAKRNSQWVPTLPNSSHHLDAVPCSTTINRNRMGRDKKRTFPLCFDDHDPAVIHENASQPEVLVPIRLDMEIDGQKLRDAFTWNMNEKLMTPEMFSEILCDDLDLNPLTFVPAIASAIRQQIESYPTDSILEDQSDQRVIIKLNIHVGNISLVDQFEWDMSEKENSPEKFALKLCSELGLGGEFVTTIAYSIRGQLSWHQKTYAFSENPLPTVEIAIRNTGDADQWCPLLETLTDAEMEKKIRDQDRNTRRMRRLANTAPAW
inactive: [1] -0.277 | dasatinib -0.059 | [6] -0.122 | [11] -0.023 | [7] -0.261 | entinostat -0.005 | vorinostat -0.158 | citarinostat -0.171 | [5] -0.103

SLC29A3 (UniProt Q9BZD2)
inactive: bafetinib -0.111 | nilotinib -0.055 | [8] 0.127 | dasatinib -0.059 | [9] 0.012 | [6] 0.167 | [10] 0.102 | tipifarnib 0.035 | mubritinib 0.005 | [11] -0.098 | [2] -0.124 | [3] -0.304 | [7] 0.04 | entinostat -0.022 | citarinostat -0.123 | silmitasertib 0.047 | [4] 0.142 | [5] -0.033

TCOF1 isoform 3 (UniProt Q13428)
inactive: [1] -0.005 | [10] -0.419 | [11] 0.283 | entinostat 0.008 | vorinostat 0.205 | citarinostat 0.105 | [4] 0.067 | [5] -0.146
